Measurements taken from PubChem BioAssay AID463173 (ICCB-Longwood Screening Facility, Harvard Medical School, 2010).
In all, about 52,000 compounds went through this assay and about 1,700 (3.3%) were called active. The list comes from a sample in which actives are over-represented; it also holds similar structures and randomly drawn compounds. A number with no mark means an inactive call. No stated cut-off is given here; in the data, active means survival mostly below about 52% (no sharp cut-off); inactive means mostly above about 56%.

system: Wild type; test: S. aureus survival, RN4220 and DeltatarO strains – OD600, teichoic acid synthesis inhibitors, primary screen (AID 463173); conditions: S. aureus RN4220 wild type/DeltatarO growth, OD600, 18 h, stronger effect = lower value, screened at 18.75 µg/mL (by protocol)

| Compound | survival |
| --- | --- |
| Cc1cccc(-c2nc(SCC(=O)NCC3CCCO3)c3c(=O)n(C)c(=O)n(C)c3n2)c1 (configuration not stated) | 128% |
| CCN(C(=O)CSc1nc2ccccc2n1CC(=O)Nc1ccc(F)cc1F)c1ccccc1 | 73% |
| Cc1ccc(NC(=O)Cn2c(=O)n(Cc3ccco3)c(=O)c3ccc(C(=O)NC4CCCC4)cc32)c(C)c1 | 87% |
| CC(C)N(C(=O)c1cc2c(Cl)nc3ccccc3c2s1)C1CCCCC1 | -1% (active) |
| CCOc1ccc(NC2SC(=O)N(Cc3ccccc3)C2=O)cc1 (configuration not stated) | 72% |
| COc1cc(NC(=O)CC(C)S(=O)(=O)c2cc3c4c(c2)CCN4C(=O)CC3)cc(OC)c1 (configuration not stated) | 76% |
| Cn1cc(S(=O)(=O)N2CCCCC2)cc1C(=O)N1CCN(c2ccc(F)cc2)CC1 | 65% |
| COc1cc2[nH]c(=O)n(CCCC(=O)NCc3ccc(Cl)cc3)c(=O)c2cc1OC | 90% |
| COc1ccc(NC(=O)c2oc3ccccc3c2NC(=O)Cc2cccs2)cc1 | 90% |
| Cc1ccc2c(c1)c1c3n2CCN(C(=O)c2ccc(C(F)(F)F)cc2)C3CCC1 (configuration not stated) | 49% |
| Cc1ccc(NC(=O)[C@H](Cc2ccccc2)N2Cc3ccccc3C2=O)cc1F | 78% |
| CC(=O)N1N=C(c2ccccc2)CC1c1ccccc1 (configuration not stated) | 104% |
| CC1=C(C(=O)NCCc2ccc(Cl)cc2)C2(CCCCC2)OC1=O | 73% |
| Cc1ccc2nc(Cl)c3cc(C(=O)N4CCCCC4)sc3c2c1 | -2% (active) |
| CCCn1c2ccccc2c2cnn(CC(=O)N3CCN(c4ccccc4F)CC3)c(=O)c21 | -6% (active) |
| CCC(C(=O)Nc1ccccc1OC)n1c(C(=O)OC)cc2sc(Cl)cc21 (configuration not stated) | 0% (active) |
| CCc1ccc(NC(=O)C(CC)n2c(=O)c(C(F)(F)F)nc3ccccc32)cc1 (configuration not stated) | 81% |
| Fc1cccc(Cl)c1CNc1n[nH]c(-c2ccco2)n1 | 83% |
| Cc1ccc(S(=O)(=O)NCC(c2ccc(N(C)C)cc2)N2CCc3ccccc32)cc1C (configuration not stated) | 129% |
| Cc1ccccc1NC(=O)CC1COc2ccccc2O1 (configuration not stated) | 111% |
| O=C(Nc1ccc2nc(SCC(=O)N3CCOCC3)sc2c1)c1ccc(F)cc1 | 92% |
| CCOc1ccc(S(=O)(=O)Nc2ccc3oc4c(c3c2)CC(C)CC4)cc1 (configuration not stated) | 60% |
| Cc1c(C(=O)NCc2ccc(F)cc2)oc2ccc(S(=O)(=O)N3CCCCC3)cc12 | 84% |
| CCCC(=O)NCCc1nc2ccccc2n1Cc1c(F)cccc1Cl | 66% |
| Cc1cc(C(=O)N2CCN(c3cc(Cl)ccc3C)CC2)c2c(C)nn(-c3ccccc3)c2n1 | 136% |
| CCSc1nnc2n(-c3ccccc3)c(=O)c3c4c(sc3n12)CCCC4 | 108% |
| O=S(=O)(c1cc(Cl)ccc1Cl)N1CCCC1 | 78% |
